# Reference: paper PMC7862700, “An all-to-all approach to the identification of sequence-specific readers for epigenetic DNA modifications on cytosine”
# What was measured:
# Assay in all cases: DAPPL (digital affinity profiling via proximity ligation, sequencing); 10 mM Tris-HCl pH 7.5, 50 mM NaCl, 1 mM DTT, 4% glycerol, room temperature, 30 min; GST-TFs on glutathione beads, 16-mer random dsDNA library, 0.1% formaldehyde crosslink after washing; high values mean tight binding
# Conditions in all cases: protein: recombinant; tags: N-terminal GST; dsDNA, one strand shown
# [1] = biological target: T1, FLI1 (Homo sapiens, UniProt Q01543 1-452)
# T1 sequence: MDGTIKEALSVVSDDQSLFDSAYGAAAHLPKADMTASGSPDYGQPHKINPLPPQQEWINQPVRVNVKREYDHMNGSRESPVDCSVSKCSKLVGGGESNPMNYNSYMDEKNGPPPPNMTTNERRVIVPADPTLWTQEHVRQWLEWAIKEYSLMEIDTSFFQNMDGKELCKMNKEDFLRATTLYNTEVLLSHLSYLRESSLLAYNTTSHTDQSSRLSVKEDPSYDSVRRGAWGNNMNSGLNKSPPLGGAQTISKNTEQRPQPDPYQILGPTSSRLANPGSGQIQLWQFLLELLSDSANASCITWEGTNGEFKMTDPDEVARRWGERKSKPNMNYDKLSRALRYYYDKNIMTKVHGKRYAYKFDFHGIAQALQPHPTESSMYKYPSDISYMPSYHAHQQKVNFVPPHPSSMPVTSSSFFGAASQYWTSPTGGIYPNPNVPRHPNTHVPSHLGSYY
# Method in brief: (§1)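 Human transcription factors carrying a GST fusion were produced in yeast, bound to glutathione beads, tagged with DNA barcodes and pooled together with a tag-only sample. Each pool was held with 200 nmole of a random double-stranded 16-mer DNA library in Tris/NaCl/DTT/glycerol buffer for 30 min at room temperature, then washed, crosslinked in 0.1% formaldehyde, proximity-ligated with BsaI/T4 ligase (1 h, 37 °C), PCR-amplified and sequenced on an Illumina NextSeq500. Binding signal is the read frequency of each hexamer for a given factor divided by its frequency in the tag-only sample.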
# [2] = biological target: T2, ELK1 (Homo sapiens, UniProt P19419 1-428)
# T2 sequence: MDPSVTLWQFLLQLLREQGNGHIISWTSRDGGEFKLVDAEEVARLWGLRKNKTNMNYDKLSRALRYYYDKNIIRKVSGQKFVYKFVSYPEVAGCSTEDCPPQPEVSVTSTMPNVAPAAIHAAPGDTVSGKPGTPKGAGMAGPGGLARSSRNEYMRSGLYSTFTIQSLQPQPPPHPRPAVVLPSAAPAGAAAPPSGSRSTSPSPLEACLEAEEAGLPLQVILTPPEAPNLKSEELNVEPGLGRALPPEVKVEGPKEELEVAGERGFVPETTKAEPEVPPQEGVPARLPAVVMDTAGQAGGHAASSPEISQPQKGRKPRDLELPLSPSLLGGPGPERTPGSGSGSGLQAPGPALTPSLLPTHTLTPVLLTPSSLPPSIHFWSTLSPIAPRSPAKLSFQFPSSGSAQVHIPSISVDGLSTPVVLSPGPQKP
# Method in brief: as §1
# [3] = biological target: T3, GABPA (Homo sapiens, UniProt Q06546 1-454)
# T3 sequence: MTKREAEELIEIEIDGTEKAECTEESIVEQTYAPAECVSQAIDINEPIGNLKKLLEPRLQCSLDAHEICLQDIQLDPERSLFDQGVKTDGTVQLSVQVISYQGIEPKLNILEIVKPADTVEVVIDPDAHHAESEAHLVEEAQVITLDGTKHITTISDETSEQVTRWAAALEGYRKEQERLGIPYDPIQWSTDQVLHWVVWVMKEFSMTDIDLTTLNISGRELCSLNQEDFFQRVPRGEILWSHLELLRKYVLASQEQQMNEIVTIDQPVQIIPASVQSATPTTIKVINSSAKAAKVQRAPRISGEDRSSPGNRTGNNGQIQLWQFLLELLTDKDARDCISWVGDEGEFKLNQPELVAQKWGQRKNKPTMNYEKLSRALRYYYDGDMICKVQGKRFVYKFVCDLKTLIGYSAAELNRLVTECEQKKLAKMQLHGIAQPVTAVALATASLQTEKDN
# Method in brief: as §1
# [4] = biological target: T4, ERG (Homo sapiens, UniProt P11308 1-479)
# T4 sequence: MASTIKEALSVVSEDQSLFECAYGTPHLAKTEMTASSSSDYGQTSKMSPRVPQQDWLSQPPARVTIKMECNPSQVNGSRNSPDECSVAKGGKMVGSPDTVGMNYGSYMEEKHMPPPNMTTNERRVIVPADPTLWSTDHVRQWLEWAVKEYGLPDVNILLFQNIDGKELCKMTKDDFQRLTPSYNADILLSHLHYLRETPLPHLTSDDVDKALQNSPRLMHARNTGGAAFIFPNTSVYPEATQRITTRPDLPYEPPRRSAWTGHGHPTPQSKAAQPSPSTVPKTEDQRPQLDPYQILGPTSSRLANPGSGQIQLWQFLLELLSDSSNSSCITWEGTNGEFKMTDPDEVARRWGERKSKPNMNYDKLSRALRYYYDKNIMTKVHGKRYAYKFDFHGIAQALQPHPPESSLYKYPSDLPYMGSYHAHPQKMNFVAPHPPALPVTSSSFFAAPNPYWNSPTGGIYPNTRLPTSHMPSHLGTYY
# Method in brief: as §1
# [5] = biological target: ELF1 (Homo sapiens, UniProt P32519 1-619)
# Method in brief: as §1
# [6] = biological target: T5, EHF (Homo sapiens, UniProt Q9NZC4 1-300)
# T5 sequence: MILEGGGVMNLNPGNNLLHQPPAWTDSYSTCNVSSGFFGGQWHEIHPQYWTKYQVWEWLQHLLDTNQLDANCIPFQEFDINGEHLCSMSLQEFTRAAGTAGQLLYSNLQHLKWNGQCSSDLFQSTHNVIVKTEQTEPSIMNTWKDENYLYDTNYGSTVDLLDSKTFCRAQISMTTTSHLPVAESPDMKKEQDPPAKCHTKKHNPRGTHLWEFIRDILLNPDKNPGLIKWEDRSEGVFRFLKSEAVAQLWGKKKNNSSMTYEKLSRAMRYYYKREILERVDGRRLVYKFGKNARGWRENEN
# Method in brief: as §1
# [7] = biological target: SPI1 (Homo sapiens, UniProt P17947 1-270)
# Method in brief: as §1
# [8] = biological target: SPIB (Homo sapiens, UniProt Q01892 1-262)
# Method in brief: as §1
# [9] = biological target: ETV5 (Homo sapiens, UniProt P41161 1-510)
# Method in brief: as §1
# [10] = biological target: T6, SPIC (Homo sapiens, UniProt Q8N5J4 1-248)
# T6 sequence: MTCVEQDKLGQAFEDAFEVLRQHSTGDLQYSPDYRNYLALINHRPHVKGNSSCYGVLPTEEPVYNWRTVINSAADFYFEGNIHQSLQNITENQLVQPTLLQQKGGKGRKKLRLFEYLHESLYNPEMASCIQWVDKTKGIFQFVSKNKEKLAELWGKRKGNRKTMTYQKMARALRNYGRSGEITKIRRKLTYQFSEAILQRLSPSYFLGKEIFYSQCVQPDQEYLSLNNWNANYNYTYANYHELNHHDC
# Method in brief: as §1
# [11] = biological target: ELF4 (Homo sapiens, UniProt Q99607 1-663)
# Method in brief: as §1
# [12] = biological target: ETV1 (Homo sapiens, UniProt P50549 1-477)
# Method in brief: as §1
# [13] = biological target: T7, ETS2 (Homo sapiens, UniProt P15036 1-469)
# T7 sequence: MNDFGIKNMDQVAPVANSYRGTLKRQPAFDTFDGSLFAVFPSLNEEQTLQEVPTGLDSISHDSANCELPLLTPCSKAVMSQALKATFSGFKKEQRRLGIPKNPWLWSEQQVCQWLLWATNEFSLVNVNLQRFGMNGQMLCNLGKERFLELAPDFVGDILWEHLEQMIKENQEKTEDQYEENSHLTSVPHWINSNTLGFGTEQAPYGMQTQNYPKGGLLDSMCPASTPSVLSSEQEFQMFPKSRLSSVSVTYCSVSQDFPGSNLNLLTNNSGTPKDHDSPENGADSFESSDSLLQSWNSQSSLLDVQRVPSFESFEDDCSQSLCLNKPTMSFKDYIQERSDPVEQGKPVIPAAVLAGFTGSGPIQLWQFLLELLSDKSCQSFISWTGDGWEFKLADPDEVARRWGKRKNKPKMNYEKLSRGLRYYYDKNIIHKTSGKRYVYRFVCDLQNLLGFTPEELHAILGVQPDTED
# Method in brief: as §1
# [14] = biological target: T8, ETV3 (Homo sapiens, UniProt P41162-2 1-143)
# T8 sequence: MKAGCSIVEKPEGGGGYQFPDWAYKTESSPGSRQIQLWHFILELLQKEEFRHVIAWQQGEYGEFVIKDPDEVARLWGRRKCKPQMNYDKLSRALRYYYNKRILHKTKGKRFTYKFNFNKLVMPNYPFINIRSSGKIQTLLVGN
# Method in brief: as §1
# Chain of ETV5 (P41161 whole entry): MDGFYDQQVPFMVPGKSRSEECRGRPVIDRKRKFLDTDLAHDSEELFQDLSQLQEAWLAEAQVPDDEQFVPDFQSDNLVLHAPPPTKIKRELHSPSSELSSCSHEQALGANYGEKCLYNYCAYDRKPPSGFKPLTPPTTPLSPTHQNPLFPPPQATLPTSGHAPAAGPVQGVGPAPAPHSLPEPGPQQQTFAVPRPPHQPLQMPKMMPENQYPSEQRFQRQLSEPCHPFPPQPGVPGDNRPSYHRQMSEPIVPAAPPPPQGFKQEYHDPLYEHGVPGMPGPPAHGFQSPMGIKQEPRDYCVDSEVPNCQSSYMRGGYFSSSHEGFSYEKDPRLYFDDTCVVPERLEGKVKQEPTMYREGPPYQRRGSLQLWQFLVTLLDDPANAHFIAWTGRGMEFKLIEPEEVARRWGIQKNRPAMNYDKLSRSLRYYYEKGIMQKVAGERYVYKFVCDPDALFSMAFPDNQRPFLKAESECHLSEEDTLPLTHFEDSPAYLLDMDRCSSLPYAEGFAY
# Chain of ETV1 (P50549 whole entry): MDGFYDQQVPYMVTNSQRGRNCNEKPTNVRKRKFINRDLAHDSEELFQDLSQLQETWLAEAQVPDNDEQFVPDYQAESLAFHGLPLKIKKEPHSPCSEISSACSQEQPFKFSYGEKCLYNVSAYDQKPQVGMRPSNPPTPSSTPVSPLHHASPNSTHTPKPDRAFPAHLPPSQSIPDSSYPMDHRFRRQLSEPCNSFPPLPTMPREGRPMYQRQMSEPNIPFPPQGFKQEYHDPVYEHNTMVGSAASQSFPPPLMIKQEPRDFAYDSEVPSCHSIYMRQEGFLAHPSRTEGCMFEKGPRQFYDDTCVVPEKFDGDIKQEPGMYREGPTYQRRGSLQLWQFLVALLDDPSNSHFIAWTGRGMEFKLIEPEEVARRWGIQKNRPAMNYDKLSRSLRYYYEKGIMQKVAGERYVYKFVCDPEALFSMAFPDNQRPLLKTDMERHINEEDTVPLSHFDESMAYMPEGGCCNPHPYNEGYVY
# Chain of SPIB (Q01892 whole entry): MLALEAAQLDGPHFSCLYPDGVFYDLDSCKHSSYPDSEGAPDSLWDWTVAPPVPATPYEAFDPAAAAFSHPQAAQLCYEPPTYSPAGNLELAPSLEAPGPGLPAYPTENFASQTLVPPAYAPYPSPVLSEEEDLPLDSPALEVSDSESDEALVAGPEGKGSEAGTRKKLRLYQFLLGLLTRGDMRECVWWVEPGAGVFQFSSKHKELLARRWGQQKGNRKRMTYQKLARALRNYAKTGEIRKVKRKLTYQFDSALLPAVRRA
# Chain of ELF1 (P32519 whole entry): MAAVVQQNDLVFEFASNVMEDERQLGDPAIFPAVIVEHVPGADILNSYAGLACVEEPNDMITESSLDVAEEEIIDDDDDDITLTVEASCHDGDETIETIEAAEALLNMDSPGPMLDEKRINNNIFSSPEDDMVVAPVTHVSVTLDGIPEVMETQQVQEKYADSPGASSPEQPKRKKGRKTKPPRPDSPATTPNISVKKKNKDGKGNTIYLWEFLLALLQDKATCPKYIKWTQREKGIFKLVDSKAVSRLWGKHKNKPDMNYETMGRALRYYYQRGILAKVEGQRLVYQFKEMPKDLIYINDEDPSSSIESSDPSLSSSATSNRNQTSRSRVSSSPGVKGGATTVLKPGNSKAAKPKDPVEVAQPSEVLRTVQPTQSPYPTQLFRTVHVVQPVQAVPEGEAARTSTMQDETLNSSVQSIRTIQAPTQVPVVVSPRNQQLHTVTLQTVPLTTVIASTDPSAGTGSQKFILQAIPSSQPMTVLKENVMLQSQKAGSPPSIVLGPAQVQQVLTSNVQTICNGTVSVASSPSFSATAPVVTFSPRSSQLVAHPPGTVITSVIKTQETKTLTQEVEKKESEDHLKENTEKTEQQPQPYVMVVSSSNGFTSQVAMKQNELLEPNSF
# Chain of ELF4 (Q99607 whole entry): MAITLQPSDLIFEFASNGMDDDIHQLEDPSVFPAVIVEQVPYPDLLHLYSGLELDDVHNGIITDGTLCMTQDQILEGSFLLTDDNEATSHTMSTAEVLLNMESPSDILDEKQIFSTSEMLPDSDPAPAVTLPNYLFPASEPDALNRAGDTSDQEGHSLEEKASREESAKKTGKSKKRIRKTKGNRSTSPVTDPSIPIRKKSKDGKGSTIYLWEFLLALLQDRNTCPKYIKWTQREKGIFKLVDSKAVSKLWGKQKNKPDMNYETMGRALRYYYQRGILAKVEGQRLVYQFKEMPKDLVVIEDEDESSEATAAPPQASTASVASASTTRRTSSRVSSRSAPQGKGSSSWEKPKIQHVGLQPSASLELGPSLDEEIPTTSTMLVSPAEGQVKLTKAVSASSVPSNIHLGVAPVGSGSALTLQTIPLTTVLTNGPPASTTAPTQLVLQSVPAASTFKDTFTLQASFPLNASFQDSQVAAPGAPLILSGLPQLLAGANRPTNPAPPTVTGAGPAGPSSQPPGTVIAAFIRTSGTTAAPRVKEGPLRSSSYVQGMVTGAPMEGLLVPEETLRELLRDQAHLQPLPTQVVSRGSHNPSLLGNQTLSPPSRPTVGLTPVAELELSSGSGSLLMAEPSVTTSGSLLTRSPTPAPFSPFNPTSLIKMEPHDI
sequence,measurement,setting,value
AAGGGT,binding signal,[1],"1 fold enrichment (6-mer frequency, TF over GST control)"
same,binding signal,[2],"1.01 fold enrichment (6-mer frequency, TF over GST control)"
same,binding signal,[3],"1.01 fold enrichment (6-mer frequency, TF over GST control)"
same,binding signal,[4],"1 fold enrichment (6-mer frequency, TF over GST control)"
same,binding signal,[5],"1.01 fold enrichment (6-mer frequency, TF over GST control)"
same,binding signal,[6],"1.01 fold enrichment (6-mer frequency, TF over GST control)"
same,binding signal,[7],"1.05 fold enrichment (6-mer frequency, TF over GST control)"
same,binding signal,[8],"1.04 fold enrichment (6-mer frequency, TF over GST control)"
same,binding signal,[9],"1.05 fold enrichment (6-mer frequency, TF over GST control)"
same,binding signal,[10],"1.08 fold enrichment (6-mer frequency, TF over GST control)"
same,binding signal,[11],"1.01 fold enrichment (6-mer frequency, TF over GST control)"
same,binding signal,[12],"1.05 fold enrichment (6-mer frequency, TF over GST control)"
same,binding signal,[13],"1.07 fold enrichment (6-mer frequency, TF over GST control)"
same,binding signal,[14],"1.05 fold enrichment (6-mer frequency, TF over GST control)"
